High-throughput results (PubChem)
G9a inh = blocks human histone lysine methyltransferase G9a; actives 8.8% (n = 350,000); Q96KQ7; Potency, µM (titrated, usually from 102 µM), for the others: top-dose activity, negative = inhibition, usual class: inhibitors; G9a H3K9 monomethylation, AlphaScreen, 2 h; further: potency means the concentration at half of the fitted maximal effect; on the % scale 0 is the no-effect control and ±100 the full control effect; nearly all actives have a fitted effect of over 75% in size
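AlphaScreen read-out: biotin-H3K9 peptide (500 nM) methylation by 20 nM enzyme with 20 uM SAM, 2 h at room temperature after 15 min compound preincubation; anti-monomethyl H3K9 antibody plus donor/acceptor beads, 10 min dark.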
PI5P4K alpha inh = inhibitors of human PI5P4K alpha | P48426 | PI5P4Kalpha enzyme, ADP-Glo luminescence, 60 min; active compounds read low | max response, % | actives 1.2% (n = 330,000) | AID 652105; active means max response of -50% or lower; inconclusive means between -30% and -50%; inactive means -30% or higher; further: value at the top dose of about 77 µM; on the % scale 0 is the no-effect control and ±100 the full control effect
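Enzyme plus substrate dispensed, test compounds pinned in, then ATP (5 microM final) added. After 60 min at RT, ADP-Glo reagent 1 for 45 min and reagent 2 for 30 min preceded luminescence imaging.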
HP1b binding inh = inhibitors of HP1-beta chromodomain binding to methylated histone tails | P83916 | AlphaScreen HP1-beta / biotin-H3K9me3 peptide binding | Potency, µM (titrated, usually from 114 µM), inactives show at the highest dose activity change, negative = inhibition, hits mostly inhibitors | actives 0.56% (n = 390,000); further: potency means the concentration at half of the fitted maximal effect; nearly all actives have a fitted effect of over 70% in size
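AlphaScreen: HP1-beta (50 nM) preformed 30 min with biotin-H3(1-18)K9me3 peptide (50 nM) in PBS pH 7.4, 0.01% Tween-20. Compound added for 30 min at RT, then streptavidin donor/nickel chelate acceptor beads (10 ug/mL) for 30 min.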
PLK1 PBD inh = blocks phosphopeptide binding to human PLK1 polo-box domain. Potency, µM, for the others: max response, negative = inhibition, most hits filed as inhibitors. P53350. Plk1 PBD binding of FITC phosphopeptide, fluorescence polarization. actives 2.8% (n = 360,000); further: potency means the concentration at half of the fitted maximal effect; series mostly up to about 57 µM; on the % scale 0 is the no-effect control and ±100 the full control effect; nearly all actives have a fitted effect of over 65% in size
JMJD2A Tudor inh = blocks the human JMJD2A Tudor domain. actives 4.4% (n = 390,000). AlphaScreen JMJD2A-Tudor / H3K4me3 peptide binding. Potency, µM (series often up to 114 µM), for inactives: top-dose activity change, negative = inhibition, hits mostly inhibitors. AID 504339. O75164; further: potency means the concentration at half of the fitted maximal effect; on the % scale 0 is the no-effect control and ±100 the full control effect; nearly all actives have a fitted effect of over 50% in size
BAZ2B inh = BAZ2B (human) inhibition; AlphaScreen BAZ2B-H3K14Ac peptide displacement; Potency, µM (series often up to 114 µM), without a hit: top-dose activity change, negative = inhibition, usual class: inhibitors; actives 4.4% (n = 360,000); further: potency means the concentration at half of the fitted maximal effect; on the % scale 0 is the no-effect control and ±100 the full control effect; nearly all actives have a fitted effect of over 60% in size
Target sequence (Q9UIF8 whole entry, looked up): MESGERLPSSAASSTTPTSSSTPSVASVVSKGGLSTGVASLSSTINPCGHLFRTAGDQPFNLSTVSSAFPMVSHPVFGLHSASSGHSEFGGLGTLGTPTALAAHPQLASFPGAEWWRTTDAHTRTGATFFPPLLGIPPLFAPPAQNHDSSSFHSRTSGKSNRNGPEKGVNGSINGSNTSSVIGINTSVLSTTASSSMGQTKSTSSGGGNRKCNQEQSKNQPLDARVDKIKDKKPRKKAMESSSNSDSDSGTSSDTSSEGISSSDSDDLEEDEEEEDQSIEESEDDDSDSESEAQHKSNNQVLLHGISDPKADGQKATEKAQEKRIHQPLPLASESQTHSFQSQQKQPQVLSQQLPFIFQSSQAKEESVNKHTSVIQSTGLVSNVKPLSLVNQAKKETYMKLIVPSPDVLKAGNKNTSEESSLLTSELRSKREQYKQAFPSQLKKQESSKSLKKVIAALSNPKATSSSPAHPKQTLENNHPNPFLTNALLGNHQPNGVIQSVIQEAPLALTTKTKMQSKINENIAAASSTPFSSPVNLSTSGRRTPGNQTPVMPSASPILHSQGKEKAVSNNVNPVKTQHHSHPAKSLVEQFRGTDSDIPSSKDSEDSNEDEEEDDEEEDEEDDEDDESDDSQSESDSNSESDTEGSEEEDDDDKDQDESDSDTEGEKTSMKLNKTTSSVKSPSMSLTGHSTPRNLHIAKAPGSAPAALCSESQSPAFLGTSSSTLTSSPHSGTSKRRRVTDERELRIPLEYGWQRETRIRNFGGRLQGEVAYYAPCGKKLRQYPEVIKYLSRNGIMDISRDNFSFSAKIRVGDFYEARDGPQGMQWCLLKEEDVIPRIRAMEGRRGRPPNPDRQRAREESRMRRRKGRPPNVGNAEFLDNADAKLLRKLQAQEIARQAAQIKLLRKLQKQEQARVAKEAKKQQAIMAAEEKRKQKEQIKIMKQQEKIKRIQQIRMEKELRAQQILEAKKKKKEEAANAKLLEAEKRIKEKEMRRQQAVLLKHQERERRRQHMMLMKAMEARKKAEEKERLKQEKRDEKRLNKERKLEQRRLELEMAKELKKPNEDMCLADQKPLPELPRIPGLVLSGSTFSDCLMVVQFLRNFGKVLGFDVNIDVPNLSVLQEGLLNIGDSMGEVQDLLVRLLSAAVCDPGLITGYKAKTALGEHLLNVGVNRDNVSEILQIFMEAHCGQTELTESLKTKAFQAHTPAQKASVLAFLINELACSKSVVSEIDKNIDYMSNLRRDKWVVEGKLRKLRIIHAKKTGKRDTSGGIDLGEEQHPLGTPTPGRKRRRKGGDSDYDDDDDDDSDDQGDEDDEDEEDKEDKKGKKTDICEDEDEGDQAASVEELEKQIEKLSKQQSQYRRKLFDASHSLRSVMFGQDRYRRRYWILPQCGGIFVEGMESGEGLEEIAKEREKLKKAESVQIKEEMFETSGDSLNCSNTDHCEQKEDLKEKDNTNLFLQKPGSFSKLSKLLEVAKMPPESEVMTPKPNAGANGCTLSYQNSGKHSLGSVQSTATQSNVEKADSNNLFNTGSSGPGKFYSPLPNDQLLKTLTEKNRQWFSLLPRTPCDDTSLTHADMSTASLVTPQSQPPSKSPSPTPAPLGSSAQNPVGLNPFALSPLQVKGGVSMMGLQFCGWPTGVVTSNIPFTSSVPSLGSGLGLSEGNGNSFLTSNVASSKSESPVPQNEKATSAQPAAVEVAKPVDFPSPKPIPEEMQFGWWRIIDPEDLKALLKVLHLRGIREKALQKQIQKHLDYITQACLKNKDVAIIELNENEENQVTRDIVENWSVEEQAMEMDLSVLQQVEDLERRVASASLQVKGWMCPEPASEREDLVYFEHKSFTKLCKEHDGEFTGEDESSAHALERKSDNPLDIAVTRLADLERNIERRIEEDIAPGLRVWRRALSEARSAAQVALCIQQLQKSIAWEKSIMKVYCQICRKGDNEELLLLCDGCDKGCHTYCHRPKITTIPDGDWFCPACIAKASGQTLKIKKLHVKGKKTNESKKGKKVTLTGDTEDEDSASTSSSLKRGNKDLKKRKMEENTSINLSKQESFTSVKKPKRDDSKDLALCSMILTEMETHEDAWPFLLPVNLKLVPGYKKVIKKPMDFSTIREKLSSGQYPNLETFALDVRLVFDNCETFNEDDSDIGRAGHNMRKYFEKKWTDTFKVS
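Compounds, titrated to a top concentration of 110 uM, were incubated 30 min at room temperature with preformed BAZ2B/acetyl-K14 H3 peptide complex (50 nM each). Proximity signal was measured by AlphaScreen after 20 min with beads.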
* = called active by the depositor; ? = inconclusive; . = not tested or not shown; [ ] = remark or other dose. Compounds with a hit are over-represented: about 12% of the library has one in this group of screens. Unless noted, the call rests on the fitted dose curve; in most records, active means well fitted curve in the direction sought with a large enough effect; inconclusive means small, poorly fitted or top-dose-only effect, or another doubt; inactive means no such curve, though single readings can be large; an effect the other way counts as inactive or inconclusive.

SMILES	G9a inh	PI5P4K alpha inh	HP1b binding inh	PLK1 PBD inh	JMJD2A Tudor inh	BAZ2B inh
CC(=O)c1ccc(NC(=O)CN2C(=O)c3cccnc3Sc3ccccc32)cc1	8%[59 µM]	.	55%	.	-14%	28%
COc1cccc(-c2cc(NC=O)c3ncc(-c4cc(OC)c(OC)c(OC)c4)n3c2)c1	.	?	.	-17%	.	.
CCC(CC)c1nn2c(=O)cc(COc3ccc(NC(=O)c4ccccc4Cl)cc3)nc2s1	-4%[59 µM]	.	54%	.	6%	-3%
COc1ccc(N2C(=O)CSC2c2ccccc2)cc1 (stereo not drawn)	12%	-2	9%	-5%	-6%	2%
O=C1c2ccccc2C(Nc2ccc3c(c2)OCCO3)N1Cc1ccccc1 (stereo not drawn)	45µM*	-6	?	-5%	40µM*	40µM*
COc1ccc(/C=C2\CCc3ccccc3C2=O)cc1CN1CCOCC1	35µM*	3	-20%	-5%	?	?
CN(C(=O)c1ccc2c(c1)C(=O)N(CCC1=CCCCC1)C2=O)C1CCCCC1	?	-3	56%	-1%	-13%	7%
O=C(Cc1cccc(F)c1)Nc1ccc2c(c1)CCC2	16%	0	3%	-2%	-5%	3%
CCOC(=O)C(=O)Nc1nnc(C2CCCCC2)s1	8.9µM*	-25	-10%	24µM*	-8%	-14%
COc1ccccc1CCC(=O)Nc1ccc2c(c1)c(=O)n(C)n2C	.	6	.	-15%	.	.
CC(OC(=O)Cn1cnc2c1c(=O)n(C)c(=O)n2C)C(=O)Nc1ccc(Cl)cc1 (stereo not drawn)	-39%	-3	7%	-2%	-10%	10%
COc1cc(C(=O)NCC(=O)N/N=C/c2ccccn2)cc(OC)c1OC	9%	-1	9%	-6%	?	-3%
Cc1ccc(-c2nc(S(=O)(=O)c3ccc(C)cc3)c(N3CCCCC3)o2)cc1	16µM*	.	-14%	.	-29%	?
c1ccc2c(c1)nc(-c1ccncc1)n2CCNc1nc(CN2CCCCC2)cs1	50µM*	0	38%	-9%	-9%	-36%
O=C(CCN1CCCCC1)c1ccccc1	?	.	30%	15µM*	-11%	29%
Cc1ccc(C)c(N2CCN(C(=O)CCc3nnc4n(C)c(=O)c5ccccc5n34)CC2)c1	15%[59 µM]	.	49%	.	-3%	3%
CCOc1cc(/C=C/C(=O)OCC(=O)NCc2ccco2)cc(Cl)c1OC	50µM*	3	-14%	-14%	?	?
COc1ccc(N2CCN(c3cc(C)c4ccc(C)cc4n3)CC2)cc1	8.9µM*	24	?	-8%	?	-38%
COc1ccc(-c2ccc(/C=N/NC(=O)Cc3nnc(N)s3)o2)cc1Cl	20µM*	-23	1%	-9%	-29%	?
O=C(c1ncn(Cc2ccccc2)c1C(=O)N1CCc2ccccc2C1)N1CCc2ccccc2C1	-6%[0.501 µM]	-23	19%	-12%	-27%	-11%
Cc1ccc(N/N=C2\CCS(=O)(=O)c3sccc32)cc1	8.9µM*	-9	13%	-2%	?	?
O=C(CSc1nc2ccccc2s1)NCCOc1ccc(Cl)cc1	19%[12.7 µM]	-2	38%	-10%	11%	5%[57.1 µM]
CCOc1ccc(-c2nc(Cn3c(=O)cc(C)c4c(C)nn(-c5ccc(C)cc5)c43)c(C)o2)cc1	8%[59 µM]	.	80%	.	-1%	-1%
Cc1cc(C(=O)COC(=O)Cc2c(F)cccc2Cl)c(C)n1C	.	-2	.	4%	.	.
C[N+](C)(C)CCCN1C(=O)CCCC1=O	-53%	-7	16%	-2%	56µM*	?
SMILES	G9a inh	PI5P4K alpha inh	HP1b binding inh	PLK1 PBD inh	JMJD2A Tudor inh	BAZ2B inh
CCCCNC(=S)Nc1ccc(OC)nc1	56µM*	-5	-6%	-23%	-9%	-15%
COc1ccc(NC(=O)CSc2nnc(-c3ccncc3)o2)c(OC)c1	1%[0.501 µM]	1	51%	-1%	-1%	-5%
O=C(NCC12CC3CC(CC(C3)C1)C2)c1cc2nc(-c3ccc(Cl)cc3)cc(C(F)(F)F)n2n1	15%[59 µM]	.	13%	.	-9%	-6%
COc1ccc(OCC(=O)NNC(=S)NC(=O)C2CC2)cc1	20µM*	-24	24%	-15%	-18%	-1%
CCn1c(-c2nn(C)c(C)c2Cl)n[nH]c1=S	2.2µM*	-3	38%	-26%	?	0%
CC/C(=N\NC(=S)Nc1cccc(C)c1)c1ccccc1	?	4	?	-21%	50µM*	?
Cc1ccc(C2CC2C(=O)NNC(=S)Nc2ccc(Cl)cc2)cc1 (stereo not drawn)	25µM*	-1	-18%	-21%	-28%	-8%
O=[N+]([O-])c1ccc(C(=S)N2CCC(Cc3ccccc3)CC2)cc1	?	-4	?	-29%	?	?
O=C(c1ccc([N+](=O)[O-])o1)N1CCOCC1	11%	-7	22%	-6%	-2%	-14%
CCNC(=O)C1CCCN(C(=O)c2ccc(N(C)C)cc2)CC1 (stereo not drawn)	.	0	.	4%	.	.
O=C(NCc1ccc(Cl)cc1)N1CCN(Cc2ccccc2)CC1	.	-1	23%	-14%	-5%	-1%
O=C(NCC(=O)N1CCCC(C(F)(F)F)C1)c1cccs1 (stereo not drawn)	.	4	85%	0%	2%	.
COc1ccc(C(=O)NC(=S)NNC(=O)CNC(=O)C2CCCCC2)cc1	8.9µM*	?	0%	?	?	.
CCOC(=O)c1c(NC(=O)C2COc3ccccc3O2)sc2c1CC(C)(C)NC2(C)C (stereo not drawn)	56µM*	2	14%	0%	-28%	?
CCCCN1/C(=C/c2ccc3ccccc3[n+]2CC)Sc2ccccc21	32µM*	-18	-7%	10%	32µM*	?
Cc1ccc(-c2nnc(SCc3ccccc3F)o2)cc1	2%[12.7 µM]	.	77%	21µM*	72%	189%
COc1cccc(C2c3[nH]c4ccccc4c3CCN2CCCn2cccn2)c1 (stereo not drawn)	?	3	10%	3%	-24%	?
Cc1cccc(NC(=S)N2CCN(S(=O)(=O)c3ccccc3)CC2)c1	?	2	30%	-3%	-19%	-23%
CCCC[C@@H](NC(=O)[C@@H](Cc1cn(C(=O)OC)c2ccccc12)NC(=O)[C@H](CC(C)(C)C)NC(=O)N1[C@H](C)CCC[C@@H]1C)C(=O)O	21%[59 µM]	.	.	.	.	.
Cc1cc(Cl)ccc1N=c1ssnc1Cl	1.8µM*	-53*	22µM*	1.5µM*	79µM*	8.9µM*
CCC(C)(C)C1CCC(NC(=O)N2CCN(c3ccccc3O)CC2)CC1 (stereo not drawn)	4%	4	-3%	?	79µM*	-10%
